Out of some 320,000 compounds screened, about 8,000 (2.5%) were called active. Cut-off read from the data, not from the text of the source: active = activation above about 47%; inactive = the rest. The full list was thinned out, with actives kept by preference.

Chain of Aryl hydrocarbon receptor (Homo sapiens) (P35869 whole entry, looked up): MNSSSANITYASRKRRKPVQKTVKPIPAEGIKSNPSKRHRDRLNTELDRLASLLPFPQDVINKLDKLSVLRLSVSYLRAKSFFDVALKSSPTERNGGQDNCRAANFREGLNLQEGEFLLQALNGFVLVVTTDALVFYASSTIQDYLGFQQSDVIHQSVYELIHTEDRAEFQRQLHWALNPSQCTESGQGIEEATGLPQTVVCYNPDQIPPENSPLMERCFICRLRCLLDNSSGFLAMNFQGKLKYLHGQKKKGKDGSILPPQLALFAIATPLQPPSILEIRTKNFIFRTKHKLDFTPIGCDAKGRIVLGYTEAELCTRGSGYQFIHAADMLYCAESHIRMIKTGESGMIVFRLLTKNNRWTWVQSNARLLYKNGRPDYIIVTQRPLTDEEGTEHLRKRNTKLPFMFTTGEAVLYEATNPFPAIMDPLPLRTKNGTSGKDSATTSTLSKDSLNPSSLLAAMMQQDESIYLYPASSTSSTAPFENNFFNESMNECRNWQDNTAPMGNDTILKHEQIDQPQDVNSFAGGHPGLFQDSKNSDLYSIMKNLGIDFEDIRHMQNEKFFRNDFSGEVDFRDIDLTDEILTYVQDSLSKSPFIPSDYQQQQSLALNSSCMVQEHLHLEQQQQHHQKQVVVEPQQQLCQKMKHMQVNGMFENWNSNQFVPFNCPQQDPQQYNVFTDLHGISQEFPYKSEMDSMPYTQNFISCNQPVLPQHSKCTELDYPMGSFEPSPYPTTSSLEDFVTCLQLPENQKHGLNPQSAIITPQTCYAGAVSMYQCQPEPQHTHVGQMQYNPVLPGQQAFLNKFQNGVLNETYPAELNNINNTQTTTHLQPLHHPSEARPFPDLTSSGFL

This assay has as its target Aryl hydrocarbon receptor (Homo sapiens) (UniProt P35869). The experiment in a line: AHR activators, primary screen, cell-based, luminescence, luciferase reporter, human (AID 2796).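 Note: 0% = vehicle wells and 100% = reference agonist.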 Particulars: AHR-responsive luciferase reporter cells, at 5 µM, active compounds read high.
For `CC(Sc1nnc(C2CC2)n1C1CC1)C(=O)Nc1ccc(C(N)=O)cc1` (configuration not stated), the activation is -0.58% (inactive).

Regarding `Brc1ccc(-c2noc(-c3ccccc3)n2)o1`, the activation is 122% (active). Take `C#CCNC(=O)C1=C[C@@H](c2ccccc2)[C@H](CCCO)[C@@H](OCC)O1`: the activation is 1.77% (inactive). The result for `CCOC(=O)N1CCC(Nc2c(NCCCN3CCN(c4ccc(OC)cc4)CC3)c(=O)c2=O)CC1` reads 1.99% (inactive); that for `CCOC(=O)c1ccc2[nH]c3c(c2c1)CCCC3NC=O` (configuration not stated), 115% (active); that for `N#C/C(=C1/CCCN1)c1ccccn1`, 0.38% (inactive). As for `CC(=O)Oc1cccc(C(=O)Nc2ccccc2NC(=O)c2cccc(OC(C)=O)c2)c1`, the activation is 2.51% (inactive). The value for `CCOc1ccc(C2c3[nH]c4ccccc4c3CCN2Cc2cn(CC)nc2C)cc1` (configuration not stated) was 58.7% (active); that for `COc1cccc(/C=C/C(=O)Nc2ccc3c(c2)OCCO3)c1` was -3.92% (inactive); that for `CC(C)n1ncc2c(C(=O)NCc3ccccc3CN(C)C)cc(C3CC3)nc21` was 2.81% (inactive). The value for `CCc1nc(Nc2ccc(NC(C)=O)cc2)c2oc3ccccc3c2n1` was 5.36% (inactive). The result for `CN(C)CCN(C(=O)C1CCCCC1)c1nc2cc3c(cc2s1)OCO3` reads 4.17% (inactive); that for `COc1ccccc1N1CCN(C(=O)Cn2nnc(-c3cccs3)n2)CC1`, 4.18% (inactive).

Turning to `CC(=O)c1nn(-c2cccc(C(F)(F)F)c2)c(=O)[nH]c1=O`, the activation was 0.72% (inactive). The result for `CC(C)C(C(=O)NC1CCCCC1)N(CC1CCCO1)C(=O)CNS(=O)(=O)c1ccc(F)cc1` (configuration not stated) reads -1.33% (inactive); that for `CCc1ccc(NC(=O)CS(=O)CC(=O)N2CCN(c3ccccc3F)CC2)cc1` (configuration not stated), -1.39% (inactive); that for `CC(Sc1nc2cc(Cl)ccc2s1)C(=O)Nc1ccc2c(c1)OCO2` (configuration not stated), 65.3% (active). The result for `O=C(Nc1ncc([N+](=O)[O-])s1)C1COc2ccccc2O1` (configuration not stated) reads 6.36% (inactive); that for `C/C(=N\NC(=S)NCc1ccccc1)C1CCCCC1`, 3.74% (inactive). The result for `COc1ccc(-c2cc(C(=O)NCCCn3ccnc3)no2)cc1` reads 15.1% (inactive). For `Cc1ccc(C(=O)NCC(=O)OCC(=O)NC2CCCCCCC2)cc1`, the activation is 0.7% (inactive).

Take `Cc1nc2ccccc2nc(=O)c1NNc1ccc([N+](=O)[O-])cc1`: the activation is 47.2% (active). The value for `COc1ccc(Br)cc1C(=O)NC(=S)Nc1cc(-c2nc3ccccc3[nH]2)ccc1C` was 36.6% (inactive); that for `Cc1ccc(NC(=O)CSCC(=O)Nc2sccc2C#N)cc1` was 25.5% (inactive). The result for `CC(=O)Oc1ccc2c(=O)oc(-c3ccc([N+](=O)[O-])cc3)nc2c1` reads 14.1% (inactive); that for `O=C(Nc1ccccc1)c1ccc(NC(=O)c2cccs2)cc1`, -3.44% (inactive). The value for `COC(=O)c1oc2ccc(Br)cc2c1NC(C)=O` was 1.12% (inactive); that for `Cc1ccc(C)c(S(=O)(=O)N2CCCOC2CNC(=O)C(=O)NC2CCCCC2)c1` (configuration not stated) was 2.26% (inactive); that for `O=C(Nc1cccc(NC(=O)c2cccc(F)c2)c1)c1ccccc1` was 26.6% (inactive). In the case of `C/C(=N\Nc1ncc(Cl)cc1Cl)c1cccs1`, the activation was 1.11% (inactive). The result for `CCCn1nnc2sc3c(c2c1=O)CCC(C)C3` (configuration not stated) reads -0.09% (inactive). The result for `O=C(CSC1=NCCS1)Nc1nc(-c2ccccc2)cs1` reads 18.4% (inactive); that for `Cc1sc2ncnc(N3CCC(C(=O)Nc4nc5ccc(Cl)cc5s4)CC3)c2c1C`, 12.5% (inactive); that for `Cc1cccc(NC(=O)c2ccc3ccccc3n2)n1`, 82.1% (active).

Turning to `O=C(OCC(=O)N1CCCCC1)c1ccc(OC(F)(F)F)cc1`, the activation was 0.31% (inactive). The value for `Cc1cc2oc(C(=O)Nc3c(C)n(C)n(-c4ccccc4)c3=O)c(C)c2cc1Cl` was 81% (active); that for `CCOC(=O)C1CCN(C(=O)C2CCCN(S(=O)(=O)c3ccc(OC)c(Cl)c3)C2)CC1` (configuration not stated) was 1.31% (inactive); that for `Cn1c(=NC(=O)C2CC2)sc2cc(F)cc(F)c21` was 69.9% (active). The value for `O=C(OCc1ccc(Br)cc1)c1cccc(-c2nnc(-c3ccccc3)o2)c1` was 11.6% (inactive).

Take `Cn1c(-c2ccc(C(=O)c3ccccc3)s2)nc2ccccc21`: the activation is -15% (inactive). The result for `COc1ccc(COCCN2CCN(S(=O)(=O)c3ccccc3)CCC2=O)cc1` reads 2.49% (inactive); that for `Cc1ccc(C(=O)N/C(=C\c2cccs2)C(=O)NCCc2ccccn2)cc1C`, 0.25% (inactive).

In the case of `Cc1c(C)c(C)c2[nH]c(=S)[nH]c2c1C`, the activation is 52.1% (active). The result for `COC(=O)c1ccc(COC(=O)CNC(=O)c2cccc(OC)c2)o1` reads 0.14% (inactive); that for `Cn1cccc1/C=N/NC(=O)c1ccc(OC(F)(F)C(F)F)cc1`, 3.37% (inactive); that for `CCn1c(=O)cc(SCC(=O)NCc2ccc3c(c2)OCO3)c2ccccc21`, 6.43% (inactive). The result for `O=C1NC[C@@H](Cc2ccc(O)cc2)N(CCc2cccc(F)c2)C1=O` reads -0.45% (inactive); that for `CCN(CC)S(=O)(=O)c1ccc(N2CCCC2)c(NC(=O)c2ccc([N+](=O)[O-])o2)c1`, 0.5% (inactive). For the molecule `COc1ccc2c(c1OC)C(=O)OC2Nc1nc(-c2ccccc2)cs1` (configuration not stated), the activation was -5.46% (inactive). The result for `CC(Oc1cccc(NC(=O)c2cccs2)c1)C(=O)c1ccccc1` (configuration not stated) reads 5.22% (inactive); that for `COc1ccccc1NC(=O)[C@H](COCc1ccccc1)NC(=O)OC(C)(C)C`, 13.7% (inactive); that for `CC(=O)N[C@@H](C)C(=O)N1CCC(n2nccc2NC(=O)CCCc2ccccc2)CC1`, 1.83% (inactive).

Turning to `Cc1nnc(NCCO)c2ccccc12`, the activation is -2.09% (inactive). The value for `Brc1ccc(-c2nnc(-c3ccccc3)o2)o1` was 70.7% (active). On to `Oc1ccc(C2Nc3cccc4cccc(c34)N2)cc1`, for which the activation was 9.92% (inactive). The value for `CCC1C(=O)c2ccccc2N(C)C1=O` (configuration not stated) was 9.44% (inactive).

In the case of `CC(NC(=O)c1cc(=O)[nH]c2ccccc12)c1ccc(F)cc1F` (configuration not stated), the activation is -1.44% (inactive). The value for `Cc1cccc(C)c1NC(=O)C1CCCN1C(=O)OC(C)(C)C` (configuration not stated) was 4.06% (inactive); that for `C[C@H](NC(=O)C1CCN(S(=O)(=O)c2ccccc2)CC1)C(=O)NCc1ccccc1` was 1.44% (inactive). Turning to `Cc1ccc(-n2c(SCC(=O)NCCC3=CCCCC3)nc3n[nH]c(C)c3c2=N)cc1Cl`, the activation was 24.8% (inactive).

In the case of `CCC(C)NC(=O)C1CCCN(C(=O)NC2CCCCC2)C1` (configuration not stated), the activation was 2.48% (inactive). The value for `CCOC(=O)C1(S(=O)(=O)c2ccc(Cl)cc2)CCN(Cc2ccccc2)CC1` was 0.91% (inactive). For the molecule `O=C(N/N=C/c1c[nH]c2ccccc12)c1ccccc1O`, the activation was 19% (inactive). The result for `O=C(Cn1nc(Cc2cccnc2)c2ccccc2c1=O)NCC1COc2ccccc2O1` (configuration not stated) reads 0.07% (inactive).

Regarding `CCN(CC(=O)NC1CCS(=O)(=O)C1)c1nc(-c2cccnc2)nc2ccccc12` (configuration not stated), the activation is 1.86% (inactive). The result for `Cc1c(NC(=O)c2coc(=O)c(Br)c2)c(=O)n(-c2ccccc2)n1C` reads 0.64% (inactive); that for `O=C(CCNS(=O)(=O)c1ccc(Br)cc1)NCC1CCCO1` (configuration not stated), 0.8% (inactive); that for `CCC(=O)c1ccc(OCC(=O)OCC(=O)N2CCc3ccccc3C2)cc1`, -1.4% (inactive).

With `O=C(NC(=O)c1ccc(Cl)c(Cl)c1)OC1CCS(=O)(=O)C1` (configuration not stated), the activation is 2.16% (inactive). The value for `COc1cccc(C2=CC(=O)C[C@H](c3ccc(OC)c(OC)c3)C2)c1` was 2.2% (inactive); that for `CC(=O)c1ccc(S(=O)(=O)N2CCN(c3nc4c(C)c(C)ccc4cc3C#N)CC2)cc1` was -2.8% (inactive). The result for `Cc1cc(OC(=O)c2ccc(Cl)cc2)cc(=O)n1C` reads -0.96% (inactive); that for `CCC(=O)N(Cc1cc2ccccc2[nH]c1=O)c1ccc(OC)cc1`, 3.79% (inactive).

On to `O=C(NC(=S)N1CCc2ccccc21)c1ccco1`, for which the activation is 8.66% (inactive). The value for `Nc1ccc(S(=O)(=O)Nc2nccc(/C=C/c3ccc(Br)s3)n2)cc1` was -1.58% (inactive). In the case of `CCc1cc2c(=O)c(-c3ccon3)c(N)oc2cc1OC`, the activation was 59.6% (active). As to `COc1ccccc1/C=N\Nc1cc(C)nc(-n2nc(C)cc2C)n1`, the activation is 70.2% (active).

As to `CCN(CC)CCN(C(=O)c1cc(Cl)sc1Cl)c1nc2cc3c(cc2s1)OCO3`, the activation is 72.1% (active).

In the case of `O=C(CCNC(=O)c1ccccc1)Nc1nc2ccccc2s1`, the activation was 24.7% (inactive). The value for `O=C(Nc1cccc(F)c1)c1cc(-c2ccco2)nc2ccccc12` was 33.2% (inactive); that for `CCN(CC)C(=O)C(=O)Nc1cccc(Br)c1` was 4.98% (inactive); that for `Cc1ccc(-c2csc(-c3cc(C)on3)n2)cc1` was -2.07% (inactive). The value for `COc1ccccc1Oc1ccc(N/C=C2/CCCC2=O)cc1` was 0.2% (inactive); that for `COc1cccc2sc(Nc3nc(C)c(C(C)=O)s3)nc12` was 67.4% (active). For the molecule `Clc1ccc(Nc2nc(-c3cccs3)cs2)nc1`, the activation is 96.2% (active). As for `CN(C)c1ccc(CNC2C3CC4CC(C3)CC2C4)cc1` (configuration not stated), the activation was 1.86% (inactive). For `O=C(NC(=S)N1CCN(Cc2ccccc2)CC1)c1ccccc1`, the activation is 2.61% (inactive). The result for `CC(C)(C)OC(=O)C[C@@H]1C/C=C\C[C@@H](CC(=O)N(CCO)Cc2ccccc2)C(=O)N[C@H](Cc2ccccc2)COC1=O` reads 2.29% (inactive); that for `Cc1cccc(C)c1NC(=O)C1(C)c2cccc[n+]2CC(=O)N1Cc1cccs1` (configuration not stated), 1.93% (inactive).

For the molecule `CCCCC(=O)Nc1ccc(C(=O)Nc2cc(C(F)(F)F)ccc2Cl)cc1`, the activation is 140% (active).

On to `O=C(Nc1ccc2c(c1)CCC2)c1ccc(Br)s1`, for which the activation was 12% (inactive).

Regarding `Cc1no[n+]([O-])c1COc1ccccc1/C=C1\NC(=S)NC1=O`, the activation is 25.2% (inactive). The value for `Cc1cc(F)ccc1S(=O)(=O)Nc1ccc(C(=O)N(C)Cc2ccco2)cc1` was -1.13% (inactive); that for `COc1cc2ccccc2cc1C(=O)N1CCOCC1` was 0.61% (inactive); that for `O=C(Nc1ccccc1F)c1ccc2c(c1)OCO2` was 7.6% (inactive).

On to `CN(C)/C=C1/Nc2ccccc2C1=O`, for which the activation is 33.7% (inactive). As to `Cc1c(C(=O)Nc2ccccn2)oc2ccc(Br)cc12`, the activation is 49.7% (active).

These data come from PubChem BioAssay AID2796 (The Scripps Research Institute Molecular Screening Center, 2010).
